Values joined by “and” are separate entries in the source; they are usually repeats but may differ in a detail not shown here. Identical values can stand only once. Out of some 350,000 compounds screened, about 1,600 (0.46%) were called active. For the sample, actives were picked, then their nearest neighbours and some compounds at random. Values without a mark were called inactive.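 Rule for the calls: active = every replicate reaching a set inhibition limit, whatever the replicate mean (cut at about 25% in these data); inconclusive = mean inhibition reaches that limit but some replicates miss it; inactive = the rest.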
What follows are compounds tested against Protein AF-9 (Homo sapiens) (UniProt P42568) (assay: MLL-AF4/AF9 protein interaction blockers – biochemical, AlphaScreen, biotin-AF4 peptide, FLAG-AF9, single point, primary screen (AID 651704;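 note: 0% = plate neutral control median and 100% = total signal loss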)). Details: biotin-AF4 peptide binding to FLAG-AF9, at 10 µM, active compounds read high.
Sequence of Protein AF-9 (Homo sapiens) (P42568 whole entry, looked up): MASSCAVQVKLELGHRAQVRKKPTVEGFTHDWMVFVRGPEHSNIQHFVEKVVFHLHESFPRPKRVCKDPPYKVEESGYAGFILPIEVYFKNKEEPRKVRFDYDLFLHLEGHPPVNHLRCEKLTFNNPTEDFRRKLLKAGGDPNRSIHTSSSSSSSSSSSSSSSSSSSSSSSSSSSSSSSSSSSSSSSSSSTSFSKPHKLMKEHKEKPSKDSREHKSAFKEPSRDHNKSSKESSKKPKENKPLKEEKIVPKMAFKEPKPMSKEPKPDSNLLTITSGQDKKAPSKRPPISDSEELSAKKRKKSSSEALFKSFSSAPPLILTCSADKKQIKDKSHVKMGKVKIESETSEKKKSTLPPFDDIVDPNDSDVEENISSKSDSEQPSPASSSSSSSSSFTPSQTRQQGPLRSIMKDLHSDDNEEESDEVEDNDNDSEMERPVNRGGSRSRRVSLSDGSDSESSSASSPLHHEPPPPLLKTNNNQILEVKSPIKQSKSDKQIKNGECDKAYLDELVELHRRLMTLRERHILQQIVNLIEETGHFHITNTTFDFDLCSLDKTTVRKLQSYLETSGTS

Row | Structure (SMILES) | inhibition
1 | C[C@H](CO)N1C[C@H](C)[C@@H](CN(C)Cc2ccc3c(c2)OCO3)OCCCC[C@H](C)Oc2ccc(NC(=O)Nc3ccc(C(F)(F)F)cc3)cc2C1=O | 4.81%
2 | C=Cn1cc[n+](CC(=O)c2ccc(OC)c(OC)c2)c1 | 28.8% (active)
3 | N#Cc1cccc(-c2ccc(C3[C@@H]4CN(C(=O)C5CCC5)C[C@H]3N4)cc2)c1 (stereo not given in full) | -2.89% and 1.48%
4 | Cc1cccc(S(=O)(=O)N2CCCCN3[C@@H](CO)[C@H](c4ccc(-c5cccnc5)cc4)[C@@H]3C2)c1 | -0.659%
5 | O=C(Nc1nnc(SCc2c(Cl)cccc2Cl)s1)c1cccc([N+](=O)[O-])c1 | 1.85%
6 | O=C(NCCc1cccc(F)c1)C1CCCN(c2nc3ccccc3s2)C1 (stereo not given) | 39.3% (active)
7 | CC1CCN(C(=O)c2ccc3c(c2)NC(=O)CN3)CC1 | 4.92%
8 | CC(C)NC(=O)Nc1ccc2c(c1)C(=O)N([C@@H](C)CO)C[C@H](C)[C@H](CN(C)C(=O)NC1CCCCC1)OCCCC[C@@H](C)O2 | -3.2%
9 | O=C(O)C[C@@H]1CC[C@H](NC(=O)CCN2CCCCC2)[C@H](CO)O1 | -0.492%
10 | COCC(=O)Nc1ccc2c(c1)OC[C@@H](C)N(Cc1cocn1)C[C@@H](C)[C@@H](OC)CN(C)C2=O | -2.07%
11 | CC(C)C[C@@H](CO)N1CCN(Cc2ccc(O)cc2)CCC1=O | -1.96%
12 | O=C(CNC(=O)OCc1ccccc1)NC1CCCCNC1=O (stereo not given) | 48% (active)
13 | C/C=C/c1ccc([C@@H]2[C@@H](CO)N(C(=O)CN(C)C)C23CN(C(=O)C2CCCC2)C3)cc1 | 4.6%
14 | CN(C)CCNC(=O)c1cccc(-c2cnc3c(NC=O)cc(-c4cccc(C(F)(F)F)c4)cn23)c1 | 37.1% (active)
15 | O=C(C[C@@H]1CC[C@@H]2[C@H](COC[C@@H](O)CN2S(=O)(=O)c2ccccc2)O1)NCC1CCCCC1 | 33.9% (active)
16 | Nc1ccc(N=Nc2ccccc2Cl)c(N)n1 | 31.4% (active)
17 | CCCNC(=O)N1CC2(CCN(C(=O)C3CC3)CC2)c2c([nH]c3cc(OC)ccc23)[C@H]1CO | -0.242%
18 | O=C(O)c1ccc(N/N=C/c2cn(-c3ccccc3)nc2-c2cccs2)cc1 | 3.91%
19 | C[C@@H]1CCCCO[C@H](CN(C)Cc2ccc(C(F)(F)F)cc2)[C@H](C)CN([C@@H](C)CO)C(=O)c2cc(N(C)C)ccc2O1 | 29.4% (active)
20 | O=C(NC1CCCCC1)N1CC2(C1)[C@@H](c1ccccc1)[C@@H](CO)N2CC1CCOCC1 | -1.54%
21 | CN1CCN(C(=O)C[C@H]2C[C@@H]3c4cc(NC(=O)Nc5ccc(C(F)(F)F)cc5)ccc4O[C@@H]3[C@H](CO)O2)CC1 | 6.81%
22 | CN(C)C(=O)c1ccc(-c2ccccc2[C@@H]2[C@@H](C#N)N(C(=O)C3CCCC3)[C@H]2CO)cc1 | -1.75%
23 | O=C(C[C@@H]1CC[C@H]2[C@@H](COC[C@H](O)CN2S(=O)(=O)c2ccccc2)O1)NCCN1CCCC1 | -0.246%
24 | CC(C)NC(=O)N(C)C[C@H]1OCCCC[C@H](C)Oc2ccc(NS(=O)(=O)c3ccc(Cl)cc3)cc2C(=O)N([C@@H](C)CO)C[C@H]1C | -0.682%

Row | Structure (SMILES) | inhibition
25 | N#C[C@@H]1[C@H](c2ccccc2C2=CCCCC2)[C@@H](CO)N1S(=O)(=O)c1cccc(F)c1 | -2.55%
26 | CC(C)CC#Cc1ccc2c(c1)O[C@@H](CN(C)C(=O)Nc1ccccc1F)[C@@H](C)CN([C@@H](C)CO)S2(=O)=O | 1.25%
27 | COc1cccc(NC(=O)N[C@@H]2CC[C@H](CC(=O)NCc3ccccn3)O[C@H]2CO)c1 | -1.32%
28 | COCC#Cc1ccc2c(c1)O[C@@H](CN(C)Cc1ccccn1)[C@@H](C)CN([C@@H](C)CO)S2(=O)=O | -4.38%
29 | O=C(NCCCN1CCOCC1)c1ccc([N+](=O)[O-])cc1[N+](=O)[O-] | -2.14%
30 | CCC(=O)N1CC2(C1)CN(Cc1cc(F)ccc1F)[C@@H](CO)c1[nH]c3cc(OC)ccc3c12 | -4.95%
31 | COc1ccc2c3c(n(C)c2c1)[C@@H](CO)N(C(=O)CN1CCOCC1)CC31CN(C(=O)CC2CC2)C1 | 0.071%
32 | Cc1cc(Nc2ccc(N3CCOCC3)cc2)c2cccc(C)c2n1 | 7.78%
33 | COc1ccc2c3c(n(C)c2c1)[C@@H](CO)N(C(=O)Nc1cccc(F)c1)CC31CCN(Cc2nccs2)CC1 | 28.6% (active)
34 | COc1cccc(S(=O)(=O)Nc2ccc3c(c2)[C@H]2C[C@H](CC(=O)O)O[C@H](CO)[C@H]2O3)c1 | -1.01%
35 | COc1ccccc1NC(=O)N(C)C[C@@H]1Oc2ncc(C#CCC(C)C)cc2C(=O)N([C@@H](C)CO)C[C@@H]1C | -1.7%
36 | C[C@@H]1CN([C@@H](C)CO)C(=O)CCCn2cc(nn2)CO[C@H]1CN(C)Cc1ccc(C(=O)O)cc1 | -0.624%
37 | COc1cc2c(cc1NC(=O)COC(=O)/C=C/c1ccccc1)oc1ccccc12 | 30.3% (active)
38 | Cc1cc(Nc2ccc(C(=O)N3CCCCC3)cc2)c2cccc(C)c2n1 | -1.38%
39 | CCOc1cc(N2CCOCC2)c(OCC)cc1NC(=O)c1ccc(C)s1 | 13.4%
40 | COc1cc(/C=C/C(=O)OCC(=O)c2ccccc2)cc(OC)c1OC | 4.16%
41 | CCOC(=O)c1ccc(NC(=O)C2CC(=O)N(c3ccc4c(c3)OCCO4)C2)cc1 (stereo not given) | -0.164%
42 | O=C(c1ccccn1)N1CC2(C1)[C@@H](c1ccccc1)[C@@H](CO)N2C(=O)C1CCC1 | 0.755%
43 | CCCNC(=O)N1CCC2(CC1)CN(Cc1ccccc1)[C@H](CO)c1[nH]c3cc(OC)ccc3c12 | 1.99%
44 | CO[C@@H]1CN(C)C(=O)c2ccc(NC(=O)C3CCCC3)cc2OC[C@H](C)NC[C@@H]1C | -0.502%
45 | CC(C)=CCCC1(C)C=Cc2c(ccc3c2[nH]c2cc(O)c(C)cc23)O1 (stereo not given) | 26.9% (active)
46 | C[C@@H]1CN([C@H](C)CO)C(=O)c2c(c3ccccc3n2C)-c2ccccc2CO[C@@H]1CN(C)Cc1ccc(F)cc1 | 0.52%
47 | CCCC#Cc1ccc([C@H]2[C@H]3CN(C(=O)c4cccnc4)CC(=O)N3[C@H]2CO)cc1 | 27.2% (active)
48 | CN1CCN(CCNC(=O)Nc2ccc([N+](=O)[O-])cc2)CC1 | -2.1%

Row | Structure (SMILES) | inhibition
49 | CN1CCC(CN)(N2CCN(c3ccccc3)CC2)CC1 | 33.8% (active)
50 | CC(C)C[C@@H](COCc1ccc(Cl)cc1)N1CCN(C(=O)c2ccc(Cl)cc2Cl)CCC1=O | 1.49%
51 | Cn1cnc(S(=O)(=O)N2C[C@H](O)COC[C@@H]3O[C@H](CC(=O)NC4CCCC4)CC[C@H]32)c1 | -0.241%
52 | CCN(CC(=O)Nc1ccc(NC(C)=O)cc1)C(=O)C1CC(=O)N(c2ccc3c(c2)OCCO3)C1 (stereo not given) | 28% (active)
53 | O=C(Nc1ccccc1)N1CC(=O)N2[C@@H](CO)[C@H](c3ccc(C#CC4CCCC4)cc3)[C@@H]2C1 | 7.61%
54 | CN(C)C(=O)C[C@H]1C=C[C@@H](NC(=O)c2ccc(F)cc2)[C@@H](CO)O1 | -2.41%
55 | COc1ccc(CNC(=O)C[C@@H]2CC[C@H](NC(=O)c3cccc(F)c3)[C@H](CO)O2)cc1 | 0.518%
56 | CCC(=O)N1[C@@H](CO)[C@@H](c2ccccc2)C12CN(C(=O)c1cnccn1)C2 | -4.68%
57 | C[C@H]1CN([C@@H](C)CO)C(=O)c2c(c3ccccc3n2C)-c2ccccc2CO[C@H]1CN(C)Cc1ccc2c(c1)OCO2 | 1.72%
58 | N#C[C@@H]1[C@H](c2ccccc2-c2cccc(F)c2)[C@@H](CO)N1C(=O)CN1CCOCC1 | -3.02%
59 | Oc1c(CN2CCN(c3ccc(F)cc3)CC2)cc(Cl)c2cccnc12 | 41.3% (active)
60 | C[C@H]1CN([C@@H](C)CO)C(=O)c2cc(-c3ccc(C#N)cc3)cnc2O[C@@H]1CN(C)Cc1ccncc1 | -0.44%
61 | CC(C)CC#Cc1cnc2c(c1)C(=O)N([C@@H](C)CO)C[C@@H](C)[C@@H](CN(C)C(=O)c1cccnc1)O2 | -2.62%
62 | COC(=O)c1cc(S(=O)(=O)NCC2CCN(Cc3ccc(Cl)cc3)CC2)cn1C | 5.58%
63 | O=C([C@@H]1[C@@H](CO)[C@@H]2Cn3c(ccc(-c4ccccc4F)c3=O)[C@H]1N2C(=O)C1CCC1)N1CCCCC1 | -3.29%
64 | O=C(NCCCN1CCN(c2ccc(F)cc2)CC1)Nc1ccc([N+](=O)[O-])cc1 | 25.7% (active)
65 | O=C(CC1CC1)N[C@@H]1C[C@@H]2O[C@H](CO)CC[C@@H]2O[C@@H]1CCc1ccc(C#Cc2ccccc2)cc1 | -5.03%
66 | O=C(NCCc1ccc(C(F)(F)F)cc1)c1ccc2c(c1)OCO2 | -0.679%
67 | O=C(c1ccc(F)cc1)n1cc(C(=S)N2CCOCC2)c2ccccc21 | 9.22%
68 | CC(C)(C)[S@](=O)N1Cc2cc(C(=O)N[C@@H]3CCN(Cc4ccccc4)C3)nc(-c3cccc(-c4ccncc4)c3)c2[C@@H]1CCO | 4.53%
69 | COc1ccc(S(=O)(=O)Nc2ccc3c(c2)CC(=O)N([C@@H](C)CO)C[C@@H](C)[C@@H](CN(C)Cc2ccc(C(=O)Nc4ccccc4N)cc2)O3)cc1 | -0.302%
70 | CCCC#Cc1ccc([C@H]2[C@@H](CO)N3C(=O)CN(C(=O)c4ccncc4)C[C@@H]23)cc1 | -4.03%

Source: PubChem BioAssay AID651704 (Broad Institute, 2012)
